According to PubChem BioAssay (NCI):
About 79,000 compounds went through this panel and 15% of them were active in at least one assay; those are over-represented in the sample as a whole. Active and inactive are the calls of the source. No stated cut-off is given here; in the data, active means growth inhibition above about 70%; inactive means the rest.

Key:
[1] = NCI Yeast Anticancer Drug Screen. Data for the rad52 strain (AID 147);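 further: 0% = growth of vehicle-treated control cultures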; conditions: S. cerevisiae rad52 mutant growth inhibition, hits give high values
Procedure, shortened: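 Yeast strain carrying a DNA damage repair alteration was exposed to test compounds. Growth inhibition was measured relative to vehicle-treated controls.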

[2] = NCI Yeast Anticancer Drug Screen. Data for the wt1 strain (AID 149);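 further: 0% = growth of vehicle-treated wt1 cultures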; conditions: S. cerevisiae wt1 strain (SPY 50644) growth inhibition, hits give high values
Procedure, shortened: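 Compounds are added to wt1 yeast cultures. Growth is then measured. Inhibition is expressed relative to vehicle-treated controls.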

[3] = NCI Yeast Anticancer Drug Screen. Data for the rad50EPP+ strain (AID 151);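 further: 0% = growth of vehicle-treated control cultures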; conditions: S. cerevisiae rad50 mutant strain, hits give high values
Procedure, shortened: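 Yeast strain carrying rad50 alteration (rad50EPP+) exposed to compounds; growth inhibition measured relative to vehicle-treated controls.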

[4] = NCI Yeast Anticancer Drug Screen. Data for the mgt1 strain (AID 153); conditions: S. cerevisiae mgt1 mutant growth inhibition, hits give high values
Procedure, shortened: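 Yeast mgt1 strain (DNA repair/cell-cycle alteration panel) exposed to compounds; growth inhibition measured relative to vehicle-treated controls.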

[5] = NCI Yeast Anticancer Drug Screen. Data for the rad50 strain (AID 155);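 further: 0% = growth of vehicle-only cultures of the same strain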; conditions: S. cerevisiae rad50 strain growth inhibition, hits give high values
Procedure, shortened: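 Inhibition values express reduced yeast growth in compound-treated cultures relative to vehicle-treated controls.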

[6] = NCI Yeast Anticancer Drug Screen. Data for the mec2-1 strain (AID 157); conditions: S. cerevisiae mec2-1 strain, hits give high values
Procedure, shortened: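 mec2-1 yeast strain, carrying an alteration in DNA damage repair or cell cycle control, was exposed to compounds; growth inhibition was measured relative to vehicle-treated controls.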

[7] = NCI Yeast Anticancer Drug Screen. Data for the rad14 strain (AID 159);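 further: 0% = growth of vehicle-treated control cultures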; conditions: S. cerevisiae rad14 strain growth inhibition, hits give high values
Procedure, shortened: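 A mutant yeast strain defective in DNA damage repair is treated with compound; inhibition of its growth is scored against untreated, vehicle-exposed cultures.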

[8] = NCI Yeast Anticancer Drug Screen. Data for the sgs1 mgt1 strain (AID 161);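 further: 0% = growth of cultures given vehicle only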; conditions: S. cerevisiae sgs1 mgt1 strain, hits give high values
Procedure, shortened: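 Compounds are added to genetically altered yeast, and growth is compared with cultures given vehicle alone to give percent inhibition.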

[9] = NCI Yeast Anticancer Drug Screen. Data for the CLN2oe strain (AID 163);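 further: 0% = growth of vehicle-only control cultures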; conditions: S. cerevisiae CLN2oe strain, hits give high values
Procedure, shortened: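 Yeast cells carrying a defined cell-cycle control alteration were exposed to test compounds. Growth inhibition was scored against vehicle-treated control cultures.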

[10] = NCI Yeast Anticancer Drug Screen. Data for the cln2 rad14 strain (AID 165);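 further: 0% = growth equal to vehicle treated cultures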; conditions: S. cerevisiae cln2 rad14 strain, hits give high values
Procedure, shortened: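 Yeast carrying cln2 and rad14 alterations (cell cycle control and DNA damage repair) were exposed to compounds. Growth inhibition was measured against vehicle-treated controls.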

[11] = NCI Yeast Anticancer Drug Screen. Data for the bub3 strain (AID 167); conditions: S. cerevisiae bub3 mutant strain, hits give high values
Procedure, shortened: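 Steps: expose the mutant yeast strain to compound; grow alongside vehicle-treated cultures; measure growth; express inhibition against the vehicle cultures.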

[12] = NCI Yeast Anticancer Drug Screen. Data for the wt2 strain (AID 169);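 further: 0% = growth of vehicle-treated yeast cultures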; conditions: S. cerevisiae wt2 strain growth inhibition, hits give high values
Procedure, shortened: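 Yeast cells were exposed to test compounds, and growth inhibition was measured relative to vehicle-treated controls.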

[13] = NCI Yeast Anticancer Drug Screen. Data for the mlh1 strain (AID 171);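 further: 0% = growth of vehicle-treated control cultures of the same strain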; conditions: S. cerevisiae mlh1 strain growth inhibition, hits give high values
Procedure, shortened: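 Yeast carrying a defined genetic alteration in DNA damage repair or cell cycle control were exposed to test compounds. Growth inhibition was measured relative to vehicle-treated controls.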

[14] = NCI Yeast Anticancer Drug Screen. Data for the sgs1 strain (AID 173);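 further: 0% = growth of vehicle-only control cultures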; conditions: S. cerevisiae sgs1 mutant, hits give high values
Procedure, shortened: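 Yeast mutant strains carrying defined defects in DNA damage repair or cell cycle control were exposed to test compounds. Growth inhibition was scored against vehicle-treated controls.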

[15] = NCI Yeast Anticancer Drug Screen. Data for the mlh1 rad18 strain (AID 175); conditions: S. cerevisiae mlh1 rad18 strain growth inhibition, hits give high values
Procedure, shortened: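 Growth inhibition of the yeast strain was measured after compound exposure and expressed relative to vehicle-treated controls. The strain carries defined defects in DNA damage repair.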

[16] = NCI Yeast Anticancer Drug Screen. Data for the rad18 strain (AID 177); conditions: S. cerevisiae rad18 mutant growth inhibition, hits give high values
Procedure, shortened: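 Yeast carrying a defined DNA damage repair alteration were exposed to compounds. Growth inhibition was expressed relative to vehicle-treated controls.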

[17] = at 5.0 µM (retest, dose inferred, filed as 0.5)
[18] = at 50.0 µM (retest, dose inferred, filed as 5.0)

Measured: growth inhibition

CCC(C)OC(=O)Nc1ccc(C)c(NC(=O)OC(C)CC)c1 (stereo unspecified)
active: [1]; at 100.0 µM 96% | [2]; at 100.0 µM 73% | [3]; at 100.0 µM 74% | [4]; at 100.0 µM 96% | [5]; [18] 76% | [5]; at 100.0 µM 96% | [6]; at 50.0 µM 76% | [6]; at 100.0 µM 90% | [7]; at 100.0 µM 94% | [8]; [18] 85% | [8]; at 50.0 µM 79.4% | [9]; at 100.0 µM 95% | [10]; [18] 74% | [10]; at 50.0 µM 80% | [11]; [18] 83% | [11]; at 50.0 µM 75% | [11]; at 100.0 µM 94% | [12]; at 100.0 µM 96% | [13]; at 100.0 µM 96% | [14]; at 100.0 µM 96% | [15]; [18] 89% | [15]; at 50.0 µM 79.5% | [16]; at 100.0 µM 96%
inactive: [1]; at 1.2 µM -1% | [1]; at 3.7 µM -1% | [1]; at 11.0 µM 3% | [1]; at 33.0 µM 9% | [2]; at 1.2 µM -3% | [2]; at 3.7 µM 0% | [2]; at 11.0 µM -5% | [2]; at 33.0 µM 2% | [3]; at 1.2 µM -2% | [3]; at 3.7 µM -5% | [3]; at 11.0 µM -1% | [3]; at 33.0 µM 11% | [4]; at 1.2 µM -2% | [4]; at 3.7 µM -2% | [4]; at 11.0 µM -1% | [4]; at 33.0 µM 1% | [5]; at 1.2 µM 1% | [5]; at 3.7 µM 1% | [5]; [17] 4% | [5]; at 11.0 µM 2% | [5]; at 33.0 µM 9% | [5]; at 50.0 µM 54% | [6]; at 1.2 µM -2% | [6]; at 3.7 µM 0% | [6]; [17] -11% | [6]; at 11.0 µM -2% | [6]; at 33.0 µM 2% | [6]; [18] 18% | [7]; at 1.2 µM 0% | [7]; at 3.7 µM 2% | [7]; at 11.0 µM 1% | [7]; at 33.0 µM 6% | [8]; [17] 1% | [9]; at 1.2 µM 3% | [9]; at 3.7 µM 2% | [9]; at 11.0 µM 7% | [9]; at 33.0 µM 22% | [10]; [17] -4% | [11]; at 1.2 µM -3% | [11]; at 3.7 µM -2% | [11]; [17] 2% | [11]; at 11.0 µM -3% | [11]; at 33.0 µM 4% | [12]; at 1.2 µM 0% | [12]; at 3.7 µM 1% | [12]; at 11.0 µM -2% | [12]; at 33.0 µM 6% | [13]; at 1.2 µM -1% | [13]; at 3.7 µM -3% | [13]; at 11.0 µM -5% | [13]; at 33.0 µM 2% | [14]; at 1.2 µM -5% | [14]; at 3.7 µM -5% | [14]; at 11.0 µM -5% | [14]; at 33.0 µM 9% | [15]; [17] 12% | [16]; at 1.2 µM -4% | [16]; at 3.7 µM -5% | [16]; at 11.0 µM -8% | [16]; at 33.0 µM 6%

Cc1ccccc1N=C(NO)c1ccccc1
active: [1]; at 100.0 µM 97% | [2]; at 100.0 µM 93% | [4]; at 100.0 µM 95% | [5]; at 50.0 µM 90.6% | [5]; at 100.0 µM 97% | [6]; at 50.0 µM 82.8% | [6]; at 100.0 µM 97% | [7]; at 100.0 µM 96% | [8]; at 50.0 µM 80% | [9]; at 100.0 µM 95% | [10]; at 50.0 µM 74.2% | [11]; at 50.0 µM 76.8% | [11]; at 100.0 µM 94% | [12]; at 100.0 µM 94% | [13]; at 100.0 µM 95% | [14]; at 100.0 µM 98% | [15]; at 50.0 µM 92.9% | [16]; at 100.0 µM 96%
inactive: [1]; at 1.2 µM 10% | [1]; at 3.7 µM 9% | [1]; at 11.0 µM 22% | [1]; at 33.0 µM 60% | [2]; at 1.2 µM 0% | [2]; at 3.7 µM -4% | [2]; at 11.0 µM -6% | [2]; at 33.0 µM 9% | [3]; at 1.2 µM 1% | [3]; at 3.7 µM 6% | [3]; at 11.0 µM 15% | [3]; at 33.0 µM 42% | [3]; at 100.0 µM 67% | [4]; at 1.2 µM 0% | [4]; at 3.7 µM -4% | [4]; at 11.0 µM -4% | [4]; at 33.0 µM 30% | [5]; at 1.2 µM 8% | [5]; at 3.7 µM 15% | [5]; [17] -141% | [5]; at 11.0 µM 31% | [5]; at 33.0 µM 59% | [5]; [18] 33% | [6]; at 1.2 µM 1% | [6]; at 3.7 µM 0% | [6]; [17] -44% | [6]; at 11.0 µM -5% | [6]; at 33.0 µM 49% | [6]; [18] 14% | [7]; at 1.2 µM 0% | [7]; at 3.7 µM -4% | [7]; at 11.0 µM 6% | [7]; at 33.0 µM 29% | [8]; [17] -61% | [8]; [18] 49% | [9]; at 1.2 µM -3% | [9]; at 3.7 µM -5% | [9]; at 11.0 µM -2% | [9]; at 33.0 µM 20% | [10]; [17] -56% | [10]; [18] 20% | [11]; at 1.2 µM 3% | [11]; at 3.7 µM -1% | [11]; [17] -67% | [11]; at 11.0 µM -5% | [11]; at 33.0 µM 5% | [11]; [18] 37% | [12]; at 1.2 µM -3% | [12]; at 3.7 µM -3% | [12]; at 11.0 µM -4% | [12]; at 33.0 µM 20% | [13]; at 1.2 µM 1% | [13]; at 3.7 µM 2% | [13]; at 11.0 µM 2% | [13]; at 33.0 µM 31% | [14]; at 1.2 µM 1% | [14]; at 3.7 µM 6% | [14]; at 11.0 µM 15% | [14]; at 33.0 µM 62% | [15]; [17] -122% | [15]; [18] 29% | [16]; at 1.2 µM 1% | [16]; at 3.7 µM 2% | [16]; at 11.0 µM 11% | [16]; at 33.0 µM 35%
